From PubChem BioAssay (EPA / NIEHS)
Where “and” joins values, the source holds several entries; their conditions need not be identical. Identical values can stand only once. More than one record can exist for a structure, and the calls need not agree. Calls of active or inactive are those of the source. Rule for the calls: active = hit-call score of the fitted dose curve at least 0.9, where 1 is the maximum; inactive = score below 0.9.

Columns and labels:
[1] = read-out: Urokinase-type plasminogen activator receptor (uPAR), PLAUR (gene 5329); assay: BSK_4H_uPAR: BioMAP Diversity Plus: 4H Assay for Urokinase-type plasminogen activator receptor (uPAR) Biomarker Activity (AID 2283030); details: primary human endothelial cells (HUVEC); actives raise or lower the signal
Summary of the method: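 Primary human umbilical vein endothelial cells were exposed to chemical for 24 h before cell-surface uPAR was quantified by ELISA. Activity was fitted bidirectionally against the DMSO negative control baseline.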

[2] = read-out: Vascular cell adhesion molecule 1 (VCAM1), VCAM1 (gene 7412); assay: BSK_4H_VCAM1: BioMAP Diversity Plus: 4H Assay for Vascular cell adhesion molecule 1 (VCAM1) Biomarker Activity (AID 2283033); details: primary human endothelial cells (HUVEC); actives raise or lower the signal
Summary of the method: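 Primary human umbilical vein endothelial cells, 4H stimulation system, treated for 24 h; cell-surface VCAM-1 quantified by ELISA. Bidirectional fitting against DMSO; cytotoxicity tracked by SRB total-protein staining in parallel cultures.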

[3] = read-out: Interferon-gamma inducible Protein 10 (IP10), CXCL10 (gene 3627); assay: BSK_BE3C_IP10: BioMAP Diversity Plus: BE3C Assay for Interferon-gamma inducible Protein 10 (IP10) Biomarker Activity (AID 2283034); details: primary human bronchial epithelial cells; actives raise or lower the signal
Summary of the method: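 Primary human bronchial epithelial cells, with IP-10 measured by ELISA 24 hours after chemical dosing. Bidirectional fit against DMSO; cytotoxicity checked by SRB total protein staining in parallel cultures.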

[4] = read-out: Monokine induced gamma interferon (MIG), CXCL9 (gene 4283); assay: BSK_BE3C_MIG: BioMAP Diversity Plus: BE3C Assay for Monokine induced gamma interferon (MIG) Biomarker Activity (AID 2283035); details: primary human bronchial epithelial cells; actives raise or lower the signal;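 for outcome: MIG protein measured by ELISA in BE3C cultures after 24 h of dosing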
Summary of the method: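 MIG level was determined by ELISA after 24 h chemical treatment of primary human bronchial epithelial cells. Values were fitted bidirectionally with DMSO as the negative control and activity baseline.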

[5] = read-out: Plasminogen activator inhibitor-1 (PAI1), SERPINE1 (gene 5054); assay: BSK_BE3C_PAI1: BioMAP Diversity Plus: BE3C Assay for Plasminogen activator inhibitor-1 (PAI1) Biomarker Activity (AID 2283037); details: primary human bronchial epithelial cells; actives raise or lower the signal
Summary of the method: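 Primary human bronchial epithelial cells (BE3C system) exposed 24 h; PAI-1 quantified by ELISA. Parallel sulforhodamine B staining of total protein flags cytotoxicity. Bidirectional fit versus DMSO.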

[6] = read-out: urokinase plasminogen activator (uPA), PLAU (gene 5328); assay: BSK_BE3C_uPA: BioMAP Diversity Plus: BE3C Assay for urokinase plasminogen activator (uPA) Biomarker Activity (AID 2283038); details: primary human bronchial epithelial cells; actives raise or lower the signal;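 for outcome: uPA protein level quantified by ELISA in cell cultures; uPA read one day after compound addition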
Summary of the method: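 Human primary bronchial epithelial cells were exposed to chemical for 24 h, then uPA levels were measured by ELISA. Responses were fitted bidirectionally against DMSO as negative control and baseline. Parallel SRB staining of total protein gauged overt cytotoxicity.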

[7] = read-out: Urokinase-type plasminogen activator receptor (uPAR), PLAUR (gene 5329); assay: BSK_BE3C_uPAR: BioMAP Diversity Plus: BE3C Assay for Urokinase-type plasminogen activator receptor (uPAR) Biomarker Activity (AID 2283039); details: primary human bronchial epithelial cells; actives raise or lower the signal;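 for outcome: cells exposed to compound for one day before measurement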
Summary of the method: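 Primary human bronchial epithelial cells dosed for 24 h; uPAR quantified by ELISA with bidirectional fitting against DMSO. Overt cytotoxicity assessed in parallel cultures by SRB total-protein staining (0.1% SRB, 560 nm).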

[8] = read-out: Vascular endothelial growth factor receptor 2 (Homo sapiens) (UniProt P35968); assay: BSK_4H_VEGFRII: BioMAP Diversity Plus: 4H Assay for Vascular endothelial growth factor receptor 2 (VEGFR2) Biomarker Activity (AID 2283031); details: primary human endothelial cells (HUVEC); actives raise or lower the signal;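 for AC50: cell-surface VEGFR2 protein level quantified by ELISA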
Summary of the method: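 Primary human umbilical vein endothelial cells in the BioMAP 4H system were dosed with test chemical, and 24 h later VEGFRII was measured by ELISA. Activity was fitted bidirectionally against DMSO as negative control and baseline.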

[9] = read-out: Human Leukocyte Antigen - DR isotype (HLADR), HLA-DRA (gene 3122); assay: BSK_BE3C_HLADR: BioMAP Diversity Plus: BE3C Assay for Human Leukocyte Antigen - DR isotype (HLADR) Biomarker Activity (AID 2283032); details: primary human bronchial epithelial cells; actives raise or lower the signal
Summary of the method: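 Human primary bronchial epithelial cells (BE3C system) exposed to compound for 24 hours; cell-surface HLA-DR measured by ELISA, fitted bidirectionally relative to DMSO. Total protein by SRB in parallel cultures tracked cytotoxicity.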

[10] = read-out: Transforming growth factor beta 1 (TGFb1), TGFB1 (gene 7040); assay: BSK_BE3C_TGFb1: BioMAP Diversity Plus: BE3C Assay for Transforming growth factor beta 1 (TGFb1) Biomarker Activity (AID 2283036); details: primary human bronchial epithelial cells; actives raise or lower the signal
Summary of the method: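 Primary human bronchial epithelial cells dosed with chemical; TGF-b1 measured by ELISA 24 h after dosing. Bidirectional curve fitting against DMSO negative control; SRB total-protein staining in parallel cultures gauged cytotoxicity.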

FC(F)(I)C(F)(F)C(F)(F)C(F)(F)I
AC50 [1]: 50.3 µM (active) and 57.1 µM (active) | outcome [1]: inactive | AC50 [2]: 22.9 µM (active) and 53.8 µM (active) and 54.1 µM (active) | AC50 [3]: 58.2 µM (active) and 46.9 µM (active) and 54.8 µM (active) | AC50 [4]: 48.9 µM (active) | outcome [4]: inactive | AC50 [5]: 50.8 µM (active) | outcome [5]: inactive | outcome [6]: inactive | AC50 [7]: 51.1 µM (active) and 47.9 µM (active) | outcome [7]: inactive

O=C(O)C(F)(F)C(F)(F)C(F)F
outcome [1]: inactive | outcome [8]: inactive | outcome [2]: inactive | outcome [3]: inactive | outcome [4]: inactive | outcome [5]: inactive | outcome [6]: inactive | outcome [7]: inactive

O=C(O)C(F)(F)C(F)(F)C(F)(F)C(F)(F)C(F)(F)C(F)(F)C(F)(F)C(F)(F)C(F)(F)C(F)(F)C(F)(F)C(F)(F)F
outcome [1]: inactive | AC50 [8]: 22 µM (active) and 11.1 µM (active) | outcome [9]: inactive | AC50 [2]: 3.66 µM (active) and 1.18 µM (active) | outcome [3]: inactive | outcome [4]: inactive | outcome [5]: inactive | outcome [6]: inactive | outcome [7]: inactive

CCCCCCOC(=O)c1ccccc1O
AC50 [1]: 38.5 µM (active) and 44.3 µM (active) | outcome [8]: inactive | outcome [9]: inactive | AC50 [2]: 43.2 µM (active) and 42.5 µM (active) | outcome [3]: inactive | outcome [4]: inactive | outcome [5]: inactive | outcome [6]: inactive | outcome [7]: inactive

OCC(F)(F)C(F)(F)C(F)(F)C(F)(F)C(F)(F)C(F)(F)F
AC50 [1]: 47.8 µM (active) | outcome [1]: inactive | outcome [8]: inactive | AC50 [9]: 41.7 µM (active) | outcome [9]: inactive | outcome [2]: inactive | outcome [3]: inactive | AC50 [4]: 45.1 µM (active) and 54.8 µM (active) | outcome [5]: inactive | outcome [6]: inactive | outcome [7]: inactive

CCCCCCCCCCCCCCCC[N+](C)(C)Cc1ccccc1
AC50 [1]: 5.78 µM (active) | AC50 [8]: 38.8 µM (active) | AC50 [9]: 2.19 µM (active) | AC50 [2]: 1.78 µM (active) | AC50 [3]: 2.47 µM (active) | AC50 [4]: 10 µM (active) | AC50 [10]: 20 µM (active) | AC50 [5]: 20 µM (active) | AC50 [6]: 13.2 µM (active) | AC50 [7]: 9.42 µM (active)

O=C(O)C(F)(F)C(F)(F)C(F)(F)C(F)(F)C(F)(F)C(F)(F)C(F)(F)C(F)(F)C(F)(F)C(F)F
outcome [1]: inactive | outcome [8]: inactive | AC50 [9]: 10.5 µM (active) | AC50 [2]: 47.8 µM (active) and 55.4 µM (active) | AC50 [3]: 8.14 µM (active) and 8.37 µM (active) | AC50 [4]: 15 µM (active) and 14.9 µM (active) | AC50 [5]: 14 µM (active) and 12.1 µM (active) | AC50 [6]: 16.5 µM (active) and 10.6 µM (active) | AC50 [7]: 15.7 µM (active) and 16.7 µM (active)

Oc1ccc(Nc2ccccc2)cc1
AC50 [1]: 3.14 µM (active) | outcome [8]: inactive | AC50 [2]: 20 µM (active) | AC50 [3]: 3.97 µM (active) | outcome [4]: inactive | AC50 [10]: 5.46 µM (active) | AC50 [5]: 7.39 µM (active) | outcome [6]: inactive | outcome [7]: inactive

OCCCC(F)(F)C(F)(F)C(F)(F)C(F)(F)C(F)(F)C(F)(F)C(F)(F)F
AC50 [1]: 51.2 µM (active) and 47.3 µM (active) | AC50 [8]: 44.6 µM (active) and 45.4 µM (active) | AC50 [9]: 50.4 µM (active) and 45.9 µM (active) | AC50 [2]: 46.4 µM (active) and 48.6 µM (active) | AC50 [3]: 47.6 µM (active) and 46.4 µM (active) | AC50 [4]: 49.6 µM (active) and 55.7 µM (active) | AC50 [5]: 47.1 µM (active) and 30 µM (active) | AC50 [6]: 46.5 µM (active) and 47.5 µM (active) | AC50 [7]: 52.4 µM (active) and 47.2 µM (active)

FC(F)(F)C(F)(F)C(F)(F)N(C(F)(F)C(F)(F)C(F)(F)F)C(F)(F)C(F)(F)C(F)(F)F
outcome [1]: inactive | outcome [8]: inactive | outcome [9]: inactive | outcome [2]: inactive | outcome [3]: inactive | outcome [4]: inactive | outcome [5]: inactive | outcome [6]: inactive | outcome [7]: inactive

Cc1ccc(S(=O)(=O)OCC(F)(F)C(F)(F)C(F)(F)C(F)(F)C(F)(F)C(F)F)cc1
AC50 [1]: 46 µM (active) | outcome [1]: inactive | outcome [2]: inactive | outcome [3]: inactive | outcome [4]: inactive | outcome [5]: inactive | outcome [6]: inactive | outcome [7]: inactive

FC(F)(F)C(F)(F)C(F)(F)C(F)(F)C(F)(F)C(F)(F)C(F)(F)C(F)(F)CCS
outcome [1]: inactive | outcome [8]: inactive | outcome [9]: inactive | outcome [2]: inactive | outcome [3]: inactive | outcome [4]: inactive | outcome [5]: inactive | outcome [6]: inactive | outcome [7]: inactive

CS(C)(=O)=O
outcome [1]: inactive | outcome [8]: inactive | outcome [9]: inactive | outcome [2]: inactive | outcome [3]: inactive | outcome [4]: inactive | outcome [10]: inactive | outcome [5]: inactive | outcome [6]: inactive | outcome [7]: inactive

O[Si](c1ccccc1)(c1ccccc1)c1ccccc1
AC50 [1]: 4.82 µM (active) | AC50 [8]: 29.5 µM (active) | AC50 [2]: 14.8 µM (active) | outcome [3]: inactive | outcome [4]: inactive | outcome [10]: inactive | AC50 [5]: 8.71 µM (active) | outcome [6]: inactive | outcome [7]: inactive

C=C(C)C(=O)OCC(F)(F)C(F)(F)C(F)(F)F
outcome [1]: inactive | outcome [8]: inactive | outcome [9]: inactive | outcome [2]: inactive | outcome [3]: inactive | outcome [4]: inactive | outcome [5]: inactive | outcome [6]: inactive | outcome [7]: inactive

C=C(C)C(=O)OCC(F)(F)C(F)(F)C(F)(F)C(F)(F)C(F)(F)C(F)(F)C(F)(F)F
outcome [1]: inactive | outcome [8]: inactive | outcome [9]: inactive | outcome [2]: inactive | outcome [3]: inactive | outcome [4]: inactive | outcome [5]: inactive | outcome [6]: inactive | outcome [7]: inactive
